# Data reported in PubChem BioAssay AID2058 (Sanford-Burnham Center for Chemical Genomics, 2009).
# Hit rate of the full screen: of about 290,000 compounds, about 150 (0.052%) were called active.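 Rule for the calls: active = inhibition of at least 50% with at least 30 cells and total cytoplasm GFP at most 10,000,000; inconclusive = under 30 cells or total GFP of 10,000,000 plus; inactive = the rest.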 The full list was thinned out, with actives kept by preference. Potency and affinity values are given separately.
# Biological target: G-protein coupled receptor 35 (Homo sapiens) (UniProt Q9HC97)
# Sequence (Q9HC97 whole entry, looked up): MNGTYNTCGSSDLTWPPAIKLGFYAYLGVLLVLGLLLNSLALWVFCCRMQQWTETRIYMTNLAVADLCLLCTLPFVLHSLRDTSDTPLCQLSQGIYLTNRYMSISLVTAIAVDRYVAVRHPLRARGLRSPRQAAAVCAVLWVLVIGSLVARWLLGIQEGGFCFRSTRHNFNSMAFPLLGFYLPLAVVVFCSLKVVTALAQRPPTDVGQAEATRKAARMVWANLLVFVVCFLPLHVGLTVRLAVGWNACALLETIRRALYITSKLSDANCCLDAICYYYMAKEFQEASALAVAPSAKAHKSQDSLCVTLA
# Assay: GPR35 antagonists blocking zaprinast-driven arrestin recruitment, primary screen, imaging, U2OS, beta-arrestin-GFP, zaprinast agonist (AID 2058)
# Details: U2OS GPR35 beta-arrestin-GFP translocation imaging, zaprinast antagonism; at 10 µM; active compounds read high
row,Compound,inhibition
1,CCCCNC(=O)NC(C(N)=O)P(=O)(OCC)OCC (stereo not given),-6.8% (inactive)
2,COc1cccc(CN2CCCCC2c2cccnc2)c1 (stereo not given),11.2% (inactive)
3,Cc1nccc2c1[nH]c1ccccc12,2.3% (inactive)
4,COc1cccc(-c2nn(Cc3ccccc3)cc2C(=O)O)c1,21.1% (inactive)
5,CN1/C(=C\C=C2C(=O)NC(=O)NC2=O)C(C)(C)c2ccccc21,1.5% (inactive)
6,Cc1ccc(C(=O)Nc2ccc(-n3ccnc3P(=O)(O)c3ccccc3)cc2)cc1,-2.7% (inactive)
7,COc1ccc(NC(=O)c2cn(CCC#N)nc2-c2cccc(Br)c2)cc1,-0.5% (inactive)
8,Clc1ccc(NC2=NCCCS2)cc1Cl,-7.1% (inactive)
9,CCOc1ccc(Cl)cc1CNCCc1ccc(F)cc1,-1.9% (inactive)
10,CN1/C(=C\C=C\C2=[N+](C)c3ccc4ccccc4c3C2(C)C)C(C)(C)c2ccccc21,111% (active)
11,Cc1c2ccncc2c(C)c2c1[nH]c1ccccc12,57.9% (active)
12,CN1/C(=C\C=Nc2ccccc2)C(C)(C)c2ccccc21,-7.9% (inactive)
13,COc1cccc(C2CC3C(=O)C=CC2N3Cc2ccccc2)c1 (stereo not given),58.2% (active)
14,c1ccc2c(c1)[nH]c1cnccc12,-1.7% (inactive)
15,CCCNS(=O)(=O)c1ccc(OCC(=O)N2CCN(C)CC2)cc1,3.2% (inactive)
